# Assay results reported in the supplement of paper PMC6658780.
# Structures can show the parent of a compound that is named as a salt. ± gives the standard deviation of the averaged measurements.
# Tests used:
# [1] = test system: Klebsiella pneumoniae NCTC-13439; test: percent growth inhibition of drug alone vs DMSO control; higher = more growth inhibition; settings: antibiotic (0.125x MIC): none (0.1% DMSO)
# [2] = test system: Klebsiella pneumoniae NCTC-13439; test: percent growth inhibition of drug + antibiotic vs DMSO control; higher = more growth inhibition
# [3] = test system: Klebsiella pneumoniae KPC-119; test: percent growth inhibition of drug alone vs DMSO control; higher = more growth inhibition; settings: antibiotic (0.125x MIC): none (0.1% DMSO)
# [4] = test system: Klebsiella pneumoniae KPC-119; test: percent growth inhibition of drug + antibiotic vs DMSO control; higher = more growth inhibition
# [5] = antibiotic (0.125x MIC): ciprofloxacin, 7 µM
# [6] = antibiotic (0.125x MIC): ciprofloxacin, 20 µM
# [7] = antibiotic (0.125x MIC): tigecycline, 20 µM
# [8] = antibiotic (0.125x MIC): tigecycline, 7 µM
# [9] = antibiotic (0.125x MIC): gentamicin, 7 µM
# [10] = antibiotic (0.125x MIC): gentamicin, 20 µM
# [11] = antibiotic (0.125x MIC): colistin, 7 µM
# [12] = antibiotic (0.125x MIC): colistin, 20 µM
smiles,measurement,setting,value
N=C(NCCCCCCNC(=N)NC(=N)Nc1ccc(Cl)cc1)NC(=N)Nc1ccc(Cl)cc1 [Chlorhexidine],percent growth inhibition of drug alone,[1]; 7 µM,2.54 ± 9.5%
same,percent growth inhibition of drug alone,[1]; 20 µM,57.6 ± 4.2%
same,percent growth inhibition,[2]; [5],38.3 ± 1.2%
same,percent growth inhibition,[2]; [6],100.15 ± 0.021%
same,percent growth inhibition,[2]; [7],100.14 ± 0.079%
NC1CCN(c2c(F)cc3c(=O)c(C(=O)O)cn(C4CC4)c3c2Cl)C1 (centres undefined) [Clinafloxacin],percent growth inhibition of drug alone,[1]; 7 µM,13.5 ± 8.8%
same,percent growth inhibition,[2]; [5],13.8 ± 8.5%
same,percent growth inhibition,[2]; [6],93.36 ± 0.75%
same,percent growth inhibition,[2]; [8],14.4 ± 11%
same,percent growth inhibition,[2]; [7],96.8 ± 4.4%
C/C(=C\C(=O)OCCCCCCCCC(=O)O)C[C@@H]1OC[C@H](C[C@@H]2O[C@H]2[C@@H](C)[C@H](C)O)[C@@H](O)[C@H]1O [Mupirocin],percent growth inhibition of drug alone,[3]; 7 µM,1.64 ± 1.8%
same,percent growth inhibition of drug alone,[3]; 20 µM,6.42 ± 0.11%
same,percent growth inhibition,[4]; [9],16.2 ± 3.3%
same,percent growth inhibition,[4]; [10],41.1 ± 2.1%
CC(=O)CCCCn1c(=O)c2c(ncn2C)n(C)c1=O [Pentoxifylline],percent growth inhibition of drug alone,[1]; 20 µM,2.73 ± 3.2%
same,percent growth inhibition,[2]; [5],2.24 ± 1.5%
same,percent growth inhibition,[2]; [6],5.4 ± 5.5%
same,percent growth inhibition,[2]; [8],1.34 ± 3.2%
same,percent growth inhibition,[2]; [7],4.32 ± 0.75%
C#C[C@]1(OC(C)=O)CC[C@H]2[C@@H]3CCC4=CC(=NO)CC[C@@H]4[C@H]3CC[C@@]21CC (mixture of isomers) [Norgestimate],percent growth inhibition of drug alone,[1]; 7 µM,-4.1 ± 1.3%
same,percent growth inhibition of drug alone,[1]; 20 µM,-14.2 ± 4.9%
same,percent growth inhibition,[2]; [5],-7.59 ± 3.1%
same,percent growth inhibition,[2]; [6],4.4 ± 13%
CCn1cc(C(=O)O)c(=O)c2cc(F)c(N3CCNCC3)nc21 [Enoxacin],percent growth inhibition of drug alone,[3]; 7 µM,1.76 ± 1.6%
same,percent growth inhibition of drug alone,[3]; 20 µM,25.2 ± 4%
same,percent growth inhibition,[4]; [11],13.6 ± 6.1%
same,percent growth inhibition,[4]; [12],97.72 ± 0.24%
same,percent growth inhibition,[4]; [9],-1.06 ± 6.9%
COC(=O)N/N=C/c1c[n+]([O-])c2ccccc2[n+]1[O-] [Carbadox],percent growth inhibition of drug alone,[3]; 7 µM,1.29 ± 2%
same,percent growth inhibition of drug alone,[3]; 20 µM,11 ± 1.9%
same,percent growth inhibition,[4]; [11],34.1 ± 0.81%
same,percent growth inhibition,[4]; [12],87.5 ± 11%
same,percent growth inhibition,[4]; [9],15.7 ± 0.29%
Cc1nc2n(c(=O)c1CCN1CCC(c3noc4cc(F)ccc34)CC1)CCCC2 [Risperidone],percent growth inhibition of drug alone,[1]; 7 µM,-5.2 ± 14%
same,percent growth inhibition of drug alone,[1]; 20 µM,-6.94 ± 7.8%
same,percent growth inhibition,[2]; [5],15.5 ± 4.5%
same,percent growth inhibition,[2]; [6],-11.1 ± 3%
C[C@H](N)[C@H](O)c1cccc(O)c1 [Metaraminol bitartrate],percent growth inhibition of drug alone,[1]; 7 µM,-7.73 ± 11%
same,percent growth inhibition of drug alone,[1]; 20 µM,-0.507 ± 15%
same,percent growth inhibition,[2]; [8],8.48 ± 9.5%
same,percent growth inhibition,[2]; [7],-12.7 ± 7%
COc1ccc(OC)c(C(O)CNC(=O)CN)c1 (centres undefined) [Midodrine hydrochloride],percent growth inhibition of drug alone,[1]; 7 µM,-12.1 ± 4.3%
same,percent growth inhibition of drug alone,[1]; 20 µM,-4.02 ± 9.3%
same,percent growth inhibition,[2]; [7],-2.55 ± 3.2%
CCCCC(CC)CNC(=N)NC(=N)NCCCCCCNC(=N)NC(=N)NCC(CC)CCCC (centres undefined) [Alexidine dihydrochloride],percent growth inhibition of drug alone,[3]; 20 µM,99.76 ± 0.25%
same,percent growth inhibition,[4]; [11],98.02 ± 0.96%
same,percent growth inhibition,[4]; [12],94.8 ± 1.6%
same,percent growth inhibition,[4]; [9],99.857 ± 0.088%
same,percent growth inhibition,[4]; [10],99.929 ± 0.046%
same,percent growth inhibition,"[4]; antibiotic (0.125x MIC): meropenem, 7 µM",99.739 ± 0.078%
same,percent growth inhibition,"[4]; antibiotic (0.125x MIC): meropenem, 20 µM",100.04 ± 0.0019%
CO/N=C(\C(=O)N[C@@H]1C(=O)N2C(C(=O)O)=C(C[N+]3(C)CCCC3)CS[C@H]12)c1csc(N)n1 [Cefepime hydrochloride],percent growth inhibition of drug alone,[3]; 7 µM,3.95 ± 2.2%
same,percent growth inhibition,[4]; [9],37.1 ± 3.7%
C=CC1=C(C(=O)O)N2C(=O)[C@@H](NC(=O)/C(=N\OCC(=O)O)c3csc(N)n3)[C@H]2SC1 [Cefixime],percent growth inhibition of drug alone,[3]; 7 µM,9.48 ± 2.4%
same,percent growth inhibition of drug alone,[3]; 20 µM,44.3 ± 4.2%
same,percent growth inhibition,[4]; [11],9.79 ± 12%
same,percent growth inhibition,[4]; [12],97.8 ± 1.9%
same,percent growth inhibition,[4]; [9],29.8 ± 2%
same,percent growth inhibition,[4]; [10],97.5 ± 3.4%
